From PubChem BioAssay AID504332 (National Center for Advancing Translational Sciences (NCATS), 2011)
About 31,000 (8.9%) of roughly 350,000 compounds were called active. Roughly 15% stayed inconclusive and do not appear here. Calls come from the whole dose curve; as a rule, active = well fitted inhibition curve with a large enough effect; inconclusive = small, poorly fitted or top-dose-only effect; inactive = no such curve, though single readings can be large or run the other way. Shown is part of a subset that was picked to be rich in actives.

Molecular target: Histone-lysine N-methyltransferase EHMT2 (Homo sapiens) (UniProt Q96KQ7)
Assay: qHTS Assay for Inhibitors of Histone Lysine Methyltransferase G9a; note: nearly all actives have a fitted effect of over 75% in size
Conditions: G9a H3K9 monomethylation, AlphaScreen, 2 h; series mostly up to 59 µM; activity, negative = inhibition: at the top concentration
Procedure, shortened: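 Signal arises when biotinylated H3K9 peptide, once monomethylated, bridges streptavidin donor and antibody-captured acceptor beads. Enzyme at 20 nM was preincubated 15 min with test compounds; peptide 500 nM and SAM 20 uM then reacted for 2 h.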
% is set by controls: 0 for no effect and ±100 for the full control effect; potency is the fitted concentration of half-maximal effect.

Histone-lysine N-methyltransferase EHMT2 (Homo sapiens), sequence (Q96KQ7 913-1193 limits assumed): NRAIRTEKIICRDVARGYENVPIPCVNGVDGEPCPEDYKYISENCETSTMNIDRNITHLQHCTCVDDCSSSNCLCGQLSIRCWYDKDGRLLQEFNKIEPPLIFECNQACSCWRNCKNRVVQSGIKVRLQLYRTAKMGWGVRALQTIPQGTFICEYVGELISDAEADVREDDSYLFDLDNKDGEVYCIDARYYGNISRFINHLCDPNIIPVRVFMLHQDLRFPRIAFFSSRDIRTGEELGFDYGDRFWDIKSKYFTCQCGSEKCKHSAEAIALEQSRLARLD

| SMILES | activity, negative = inhibition | Potency |
| --- | --- | --- |
| O=C1[C@H]2[C@@H](c3ccc(Cl)cc3)N3C(=O)N(c4cccc(F)c4)C(=O)[C@@]3(Cc3ccccc3)[C@H]2C(=O)N1C1CCCCC1 | -8.78% [at 2.33 µM] (inactive) |  |
| O=C(Cn1c(=S)nc2ccccn21)N1CCc2ccccc2C1 |  | 12.6 µM (active) |
| COc1ccc(NC(=O)C2CCCN(S(=O)(=O)c3cccc4nonc34)C2)cc1Cl (stereo not given) | -1.34% (inactive) |  |
| Cc1ccc(NC(=O)CN2C(=O)C(c3ccc(F)cc3)=NC23CCCCCC3)c(C)c1 | 26.7% (inactive) |  |
| COc1cc(OC)cc(-c2c(-c3ccc(F)cc3)c3cc(-c4ccc5cc[nH]c5c4)ccc3n2C)c1 | 26.5% [at 2.33 µM] (inactive) |  |
| COc1ccc(OC)c(CN2CCN(C(=O)CNC(=O)c3cc(C)cc(C)c3)CC2)c1 | 31.1% (inactive) |  |
| Cc1cccc(NC(=O)Cn2nc(-c3ccc(Cl)cc3)c3ccccc3c2=O)c1 | 27.7% (inactive) |  |
| c1ccc(-c2noc(-c3cccs3)n2)nc1 | 9.04% (inactive) |  |
| CC(=O)c1c(C)[nH]c(=S)c(C#N)c1-c1ccc(F)cc1 |  | 1.41 µM (active) |
| Cc1ccccc1Nc1nc(N)nc(CN2CCN(c3ccccn3)CC2)n1 | -45.5% [at 12.7 µM] (inactive) |  |
| CCOCCCNC(=O)c1c(NC(=O)Cc2coc3ccc(C)cc23)sc2c1CCC2 | -21.4% (inactive) |  |
| O=C1c2ccccc2NC(c2ccccn2)N1NS(=O)(=O)c1ccccc1 (stereo not given) | -22.8% [at 102 µM] (inactive) |  |
| CCOCC(=O)Nc1ncc(S(=O)(=O)c2ccc([N+](=O)[O-])cc2)s1 |  | 35.5 µM (active) |
| CCOc1ccc(S(=O)(=O)N2CCCC(C(=O)N3CCC(C(N)=O)CC3)C2)cc1Cl (stereo not given) | 10.8% [at 102 µM] (inactive) |  |
| COc1cc(C(C)=O)ccc1OC(C)C(=O)Nc1ccc(S(=O)(=O)N2CCCC2)cc1 (stereo not given) | 9.79% [at 12.7 µM] (inactive) |  |
| CN(C)c1ccc(-n2cccc2/C=C2/SC(=Nc3ccc(F)cc3)NC2=O)cc1 | -3.36% [at 102 µM] (inactive) |  |
| O=C(NN1C(=O)C2C3C=CC(C3)C2C1=O)c1ccco1 (stereo not given) |  | 12.6 µM (active) |
| Cc1cc(=O)c2cc(C(=O)Nc3cccc(C)c3C)ccc2[nH]1 | -8.29% (inactive) |  |
| CC(OC(=O)c1ccccc1N1C(=O)C2C3CCC(C3)C2C1=O)C(=O)c1ccccc1 (stereo not given) | 5.86% (inactive) |  |
| C[N+]1(CC(O)COc2ccccc2)CCN(C(=O)c2ccc([N+](=O)[O-])cc2)CC1 (stereo not given) |  | 6.31 µM (active) |
| O=C(OCc1ccc([N+](=O)[O-])cc1)c1ccccn1 | -29.9% [at 102 µM] (inactive) |  |
| O=c1c2ccccc2nc2n1C(CSCc1cccc(C(F)(F)F)c1)CS2 (stereo not given) | -8.59% [at 102 µM] (inactive) |  |
| O=C(Cc1c(O)c2ccccc2[nH]c1=O)NCc1ccccc1 |  | inactive |
| CCOc1ccccc1CNC(=O)c1ccc2c(c1)nc1n2CCC(C)C1 (stereo not given) | -6.28% (inactive) |  |

| SMILES | activity, negative = inhibition | Potency |
| --- | --- | --- |
| CC(C)Cn1c(CCC(=O)O)ccc1-c1cccs1 |  | 17.8 µM (active) |
| CC(C)=C1SC(N2CCN(c3cccc(C)c3)CC2)=NC1=O | 10.3% [at 12.7 µM] (inactive) |  |
| O=C(c1ccco1)n1nc(-c2ccc(Cl)cc2)nc1NCc1ccccc1 | -2.33% (inactive) |  |
| N#Cc1ccccc1CN1C(=O)S/C(=C/c2cccn2-c2cccc(C(=O)O)c2)C1=O |  | 44.7 µM (active) |
| Cc1ccc(-c2csc(NC3OC(=O)c4ccccc43)n2)cc1 (stereo not given) | -11.2% [at 102 µM] (inactive) |  |
| Cc1ccc(C(=O)Nc2c(C(=O)NC(C)(C)C)oc3ccccc23)cc1 | 10.2% (inactive) |  |
| CCOc1ccc(C(=O)NCC(=O)N2CCCCCCC2)cc1OCC | 8% [at 0.501 µM] (inactive) |  |
| CC1CCN(c2ccc([N+](=O)[O-])c(SCCO)c2)CC1 | -14.6% (inactive) |  |
| O=C(Cc1ccc(Cl)cc1)Nc1ccc2nn(-c3ccc(Cl)cc3)nc2c1 | -2.72% (inactive) |  |
| CCOC(=O)c1ccc(NC2=CC(c3ccc(OCC)cc3)N(c3ccc(C(=O)OCC)cc3)C2=O)cc1 (stereo not given) | -41.8% (inactive) |  |
| CCc1ccc(NC(=O)c2cc(S(=O)(=O)NC3CCCCCC3)ccc2F)cc1 | 13.9% (inactive) |  |
| CCOc1ccc(NS(=O)(=O)c2ccc(C(=O)NC3CCN(Cc4ccccc4)CC3)cc2)cc1 | 17.4% [at 2.33 µM] (inactive) |  |
| CCc1nnc(NS(=O)(=O)c2ccc(NS(=O)(=O)c3ccccc3)cc2)s1 | 2.62% [at 12.7 µM] (inactive) |  |
| N#Cc1nc(/C=C/c2ccc(F)cc2)oc1NCc1ccc(F)cc1 | -28.7% (inactive) |  |
| CC(OC(=O)/C=C/c1ccccc1)C(=O)Nc1ccc(C(N)=O)cc1 (stereo not given) | 0.935% [at 12.7 µM] (inactive) |  |
| CCN1C(=O)/C(=C2/Sc3ccccc3N2CCCS(=O)(=O)O)SC1=S |  | 39.8 µM (active) |
| Cn1c(=O)c(=O)n(C)c2cc(NC(=O)c3ccccc3Br)ccc21 | 6.51% (inactive) |  |
| COc1ccccc1NC(=O)/C=C/C(=O)O | -38.1% [at 102 µM] (inactive) |  |
| Cc1ccc(C(C(=O)NCc2ccco2)N(CC2CCCO2)C(=O)Cn2nnc3ccccc32)cc1 (stereo not given) | -31.8% [at 102 µM] (inactive) |  |
| CC1CN(C(=O)CN2C(=O)NC(C)(c3ccccc3)C2=O)CC(C)O1 (stereo not given) | 5.65% [at 2.33 µM] (inactive) |  |
| CCN1CCN(C2CCCCC2NS(=O)(=O)c2ccc(Cl)cc2)CC1 (stereo not given) | -0.698% [at 102 µM] (inactive) |  |
| CN(C)NC(=O)C(NC(=O)c1ccc(N)cc1)C12CC3CC(CC(C3)C1)C2 (stereo not given) |  | 44.7 µM (active) |
| COc1ccc(NS(=O)(=O)c2ccc(C)c(C(=O)NCC(c3cccs3)N3CCOCC3)c2)cc1 (stereo not given) | -6.36% [at 102 µM] (inactive) |  |
| O=C(O)c1ccccc1C(=O)Nc1ccccc1[N+](=O)[O-] | -29.3% [at 102 µM] (inactive) |  |

| SMILES | activity, negative = inhibition | Potency |
| --- | --- | --- |
| NS(=O)(=O)c1cc(C(=O)OCC(=O)NNC(=O)c2ccccc2)ccc1Cl | 10.6% (inactive) |  |
| CCOC(=O)c1cnc2ccc(F)cc2c1Nc1ccc2c(c1)OCCO2 | -40.5% (inactive) |  |
| CC1CCC(NC(=O)c2ccc(N3CCCC3=O)cc2)CC1 (stereo not given) | -8.7% [at 102 µM] (inactive) |  |
| Cc1ccccc1CN1CCN(CC(=O)NCc2ccccn2)C1=O | 5.93% (inactive) |  |
| CC1(c2ccc(Cl)cc2)NC(=O)N(CC(=O)c2ccc3c(c2)OCO3)C1=O (stereo not given) | -7.79% [at 102 µM] (inactive) |  |
| Cc1ccc(CC2CC(=O)N(c3ccc4c(c3)OCCO4)C2=O)cc1 (stereo not given) | 10.7% [at 102 µM] (inactive) |  |
| CC1CCN(C2=NC(=O)/C(=C/c3ccc(O)cc3)S2)CC1 | 0.648% [at 102 µM] (inactive) |  |
| Cc1sc2ncn(CC(=O)N3CCN(c4ccc(F)cc4)CC3)c(=O)c2c1S(=O)(=O)N1CCN(c2ncccn2)CC1 | -32.7% (inactive) |  |
| O=S(=O)(c1ccc(NC(=S)NN=C(C2CC2)C2CC2)cc1)N1CCOCC1 |  | 1.78 µM (active) |
| CC(C)C(=O)Nc1nnc(SCC(=O)N2C(C)CCCC2C)s1 (stereo not given) |  | 79.4 µM (active) |
| COc1ccccc1OCCNC(=O)c1cc([N+](=O)[O-])cc([N+](=O)[O-])c1 | -33.4% [at 102 µM] (inactive) |  |
| CCCCNC(=O)CSc1nc2ccc(NC(=O)CSc3nnc(N)s3)cc2s1 |  | 2 µM (active) |
| CC1(C)NC(=O)N(CC(=O)N2CCN(S(=O)(=O)c3ccccc3F)CC2)C1=O | 22.5% [at 12.7 µM] (inactive) |  |
| CC(C)CC(N=C1NC(C)(C)Cc2ccccc21)C(=O)O (stereo not given) | 12.6% (inactive) |  |
| COc1cc(OC)cc(-c2c(-c3cccs3)c3cc(-c4ccc(OC)nc4)ccc3n2C)c1 | 0.323% [at 0.501 µM] (inactive) |  |
| COc1ccccc1N1CCN(C(=O)C2Cc3ccccc3CN2C(=O)c2ccco2)CC1 (stereo not given) | 12.2% (inactive) |  |
| Cc1cc(N=Nc2ccc3ccccc3c2)ccc1O |  | 35.5 µM (active) |
| O=C1C(=O)N(CCCO)C(c2ccccc2)/C1=C(\O)c1ccc(Br)cc1 (stereo not given) | 12.3% [at 0.501 µM] (inactive) |  |
| COC(=O)c1sc(=S)n(-c2ccccc2)c1N |  | 3.16 µM (active) |
| O=C(C1CCCN(S(=O)(=O)c2ccc([N+](=O)[O-])cc2)C1)N1CCCCC1 (stereo not given) | 64.4% [at 102 µM] (inactive) |  |
| COc1ccc(NC(=O)CCc2nnc3n(CC(C)C)c(=O)c4ccccc4n23)cc1OC | 8.79% (inactive) |  |
| Cc1cc(C)c(NC(=O)CCc2c(C)nc3c(c(C)nn3C(C)(C)C)c2C)c(C)c1 | -0.258% (inactive) |  |
| Cc1ccc2nc(-c3ccc(NC(=O)CN(C)S(=O)(=O)c4ccccc4)cc3)sc2c1 | 2.87% [at 102 µM] (inactive) |  |
| O=C(OCC(=O)N1CCCC1=O)c1cc(S(=O)(=O)N2CCOCC2)ccc1Cl | -46.3% [at 102 µM] (inactive) |  |

| SMILES | activity, negative = inhibition | Potency |
| --- | --- | --- |
| Cc1ccc(S(=O)(=O)CCC(=O)OCC(=O)NCCc2ccc(S(N)(=O)=O)cc2)cc1 | 1.87% [at 12.7 µM] (inactive) |  |
| O=C(CSc1nc2c(c(=O)[nH]1)CN(Cc1ccc3c(c1)OCO3)CC2)Nc1cc(F)ccc1F | -25.9% (inactive) |  |
| O=[N+]([O-])/C=C/c1ccc2c(ccn2Cc2ccccc2)c1 |  | 31.6 µM (active) |
| Cc1ccc(/C=N/NC(=O)Cn2ccc(C(F)(F)F)n2)o1 | -9.13% [at 102 µM] (inactive) |  |
| O=C(Nc1nnc(SCc2c(Cl)cccc2Cl)s1)C1CCCO1 (stereo not given) | 47.8% [at 12.7 µM] (inactive) |  |
| COc1ccc(CCNS(=O)(=O)c2cc(-c3cc(C)no3)ccc2C)cc1OC | 4.88% (inactive) |  |
| Cc1cccc(C(=O)NCCCN2CCCC2=O)c1 | 16.7% [at 102 µM] (inactive) |  |
| N#Cc1ccsc1NC(=O)CN1CCCCC1 | -24.5% [at 102 µM] (inactive) |  |
| CC1(NC(=O)CCS(=O)(=O)c2ccc(Cl)cc2)CCS(=O)(=O)C1 (stereo not given) | -5.47% [at 12.7 µM] (inactive) |  |
| Cc1ccc(C(=O)NNC(=O)c2ccc3c(c2)OCCO3)cc1 | 8.51% [at 2.33 µM] (inactive) |  |
| Cn1c(-c2ccc(C(F)(F)F)cc2)cc2onc(-c3ccccc3)c2c1=O | -9.13% [at 2.33 µM] (inactive) |  |
| CON(C)S(=O)(=O)c1ccc2c(c1)NC(=O)C1CCCN21 (stereo not given) |  | 25.1 µM (active) |
| COc1ccnc2c1c(=O)n(Cc1cccc(F)c1)c(=O)n2C | -0.373% [at 102 µM] (inactive) |  |
| CCc1ccccc1N1C(=O)CN(S(=O)(=O)CC)CC1(C)C(=O)NC1CCCCC1 (stereo not given) | -17.2% (inactive) |  |
| CC(C)Nc1ccc(-n2nc3ccccc3[n+]2[O-])cc1 | 12.3% [at 102 µM] (inactive) |  |
| N[C@@H](Cc1ccccc1)C(=O)N1CCOCC1 | 11.6% [at 2.33 µM] (inactive) |  |
| COc1ccc(/C=C2\SC(=O)N(CCC(=O)NC3CCS(=O)(=O)C3)C2=O)cc1 (stereo not given) | 10.4% [at 102 µM] (inactive) |  |
| CCOc1ccc(-c2nnc3ccc(SC)nn23)cc1 | 12.5% [at 102 µM] (inactive) |  |
| CCOC(=O)N1CCN(CC(=O)n2c(C)c(C)c3ccccc32)CC1 |  | 12.6 µM (active) |
| COc1ccc(-n2nnc(-c3nsc(NC(=O)c4ccc(C)c(C)c4)n3)c2C)cc1Cl | -27.3% (inactive) |  |
| CCc1cnc2c(c1SCC(=O)c1ccccc1)c(=O)n(C)c(=O)n2C | -0.675% (inactive) |  |
| Brc1ccc(C2CC(c3ccccc3)=Nc3ccccc3N2)cc1 (stereo not given) |  | 39.8 µM (active) |
| O=C(O)c1cc(S(=O)(=O)N(Cc2ccccc2)c2ccccc2)ccc1Cl | -15% [at 102 µM] (inactive) |  |
